High-throughput results (PubChem BioAssay)
GRIN3A LBD mod = binders of NR3A ligand-binding domain, primary screen, biophysical, differential scanning fluorimetry, uHTS; NR3A LBD differential scanning fluorimetry, Tm shift; 0% = protein alone, 100% = glycine-bound protein; Tm shift relative to glycine control, % at 25 µM; hit rate 2.5% among 340,000; AID 1259313, 2017;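 active = melting temperature shift of at least 10% of the positive control shift, at one fixed dose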
Mdm2-MdmX inh = inhibitors of human Mdm2-MdmX association, primary screen, cell-based, luminescence, split luciferase, SaOS-2, uHTS | SaOS-2 split-luciferase Mdm2/MdmX complementation | inhibition, % at 8 µM | hit rate 3% among 330,000 | AID 485346, 2010;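 active = inhibition of at least 50% at 8 µM in the primary screen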
Target sequence (O15151 whole entry, looked up): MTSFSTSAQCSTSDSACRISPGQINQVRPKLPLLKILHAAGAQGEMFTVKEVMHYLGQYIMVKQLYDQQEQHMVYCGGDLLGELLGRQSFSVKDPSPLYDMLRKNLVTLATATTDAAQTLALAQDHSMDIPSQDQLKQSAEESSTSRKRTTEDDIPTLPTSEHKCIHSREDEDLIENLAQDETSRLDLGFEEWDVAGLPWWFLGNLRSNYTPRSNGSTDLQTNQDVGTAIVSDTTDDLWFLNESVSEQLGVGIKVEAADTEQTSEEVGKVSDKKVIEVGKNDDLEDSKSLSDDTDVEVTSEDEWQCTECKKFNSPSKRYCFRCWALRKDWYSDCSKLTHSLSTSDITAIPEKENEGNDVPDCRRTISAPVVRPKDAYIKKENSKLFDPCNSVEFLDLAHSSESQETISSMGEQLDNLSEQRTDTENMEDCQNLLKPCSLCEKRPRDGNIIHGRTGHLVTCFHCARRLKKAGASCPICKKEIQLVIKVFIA
Target sequence (Q00987 whole entry, looked up): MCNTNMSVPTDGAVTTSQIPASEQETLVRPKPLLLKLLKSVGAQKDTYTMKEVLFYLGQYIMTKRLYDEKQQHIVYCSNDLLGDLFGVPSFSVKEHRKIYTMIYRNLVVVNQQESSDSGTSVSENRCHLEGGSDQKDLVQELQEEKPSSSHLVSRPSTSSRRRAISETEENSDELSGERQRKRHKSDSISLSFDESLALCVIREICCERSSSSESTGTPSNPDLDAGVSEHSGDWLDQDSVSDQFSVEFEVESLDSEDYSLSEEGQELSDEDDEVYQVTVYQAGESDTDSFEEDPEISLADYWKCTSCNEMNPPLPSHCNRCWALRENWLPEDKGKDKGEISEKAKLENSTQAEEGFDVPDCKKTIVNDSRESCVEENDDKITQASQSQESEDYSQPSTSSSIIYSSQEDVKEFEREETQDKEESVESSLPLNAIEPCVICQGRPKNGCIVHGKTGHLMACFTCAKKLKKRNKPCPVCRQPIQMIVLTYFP
SKKanGAS inh = S. pyogenes SKKanGAS growth inhibitors in kanamycin, primary screen, streptokinase expression inhibitor project, SKKanGAS strain, BacTiter-Glo luminescence | 6 h | inhibition, % at 7.5 µM | hit rate 1.3% among 300,000;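 active = mean replicate score, as percent of positive control median, at least 50; inconclusive = mean below 50 but one replicate at or above 50; inactive = mean and every replicate below 50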;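 also: strain carries kanamycin resistance gene driven by streptokinase promoter and grows in 40 µg/ml kanamycin; loss of luminescence reflects streptokinase promoter inhibition or plain growth inhibition; 0% = median of DMSO wells and 100% = positive control at its reference dose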
MPTP block = mitochondrial permeability transition pore inhibitors, primary screen, biochemical, isolated mouse mitochondria, absorbance; Ca2+ swelling absorbance, 30 min; inhibition, % at 10 µM; hit rate 1.4% among 360,000; AID 602449, 2012;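 active = inhibition of 50% or more, scaled per plate between neutral and stimulator controls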;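 also: 0% = DMSO wells given calcium and 100% = 1 mM EGTA wells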
CSC inhib = cancer stem cell viability inhibitors, primary screen, luminescence. cancer stem cell-like cells viability. hit rate 1.1% among 300,000. inhibition, % at 7.5 µM. AID 2717, 2010; in the data active = inhibition above about 75%; inconclusive = no clear call, values can overlap the other calls; tested in HMLE shEcad cells
Beta cell apopt = inhibitors of cytokine-induced beta cell apoptosis, primary screen, luminescence; INS-1E cytokine-induced death, ATP luminescence, 48 h; percent of positive-control rescue, neutral wells zero; protection from apoptosis, % (test concentration not listed); hit rate 0.8% among 300,000;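 active = Every replicate reaches about 75%, or at least half do and their mean reaches it too, limit read from the data; inconclusive = At least half of replicates reach the limit but their mean does not; inactive = Under half of replicates reach the limit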;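 also: 0% = cytokine-treated negative control wells and 100% = positive control rescue; higher means more ATP so stronger rescue from cytokine killing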
Numbers without * were called inactive; ? = inconclusive; · = no result shown. Hits are enriched below; roughly 6.9% of the tested compounds scored in any of these assays.

SMILES	GRIN3A LBD mod	Mdm2-MdmX inh	SKKanGAS inh	MPTP block	CSC inhib	Beta cell apopt
O=C(Nc1ccc(Cl)cc1Cl)c1ccc(-c2ccccc2)cc1	-1.2	-20.1	3.4	-5.4	-6.0	-1.7
Cc1ccc2nc(NC(=O)c3ccc(Cl)s3)sc2c1	19.6*	-155.2	-1.2	1.2	-10.0	·
Cc1ccc(C(=O)CSc2ccccn2)cc1	11.0*	-84.5	-1.5	0.1	12.3	-2.0
Cc1ccc(C(=O)Nc2ccnc(-c3cccnc3)n2)cc1	1.3	28.5	-3.3	-2.1	2.5	-6.8
COC(=O)C1=C(C)N=c2s/c(=C3\C(=O)Nc4ccccc43)c(=O)n2C1c1ccccc1 (stereo not drawn)	·	47.3	13.0	·	·	·
CCOC(=O)C1CCCN(S(=O)(=O)c2ccc3c(c2)N(C)C(=O)CC(=O)N3C)C1 (stereo not drawn)	-4.8	7.8	3.8	-1.2	1.5	-3.3
Cc1cccnc1Nc1nc(-c2ccc(O)c(O)c2)cs1	27.8*	-40.9	-5.5	7.5	53.2	0.9
O=C(Oc1coc(CSc2ncccn2)cc1=O)c1cccc([N+](=O)[O-])c1	-1.1	-4.5	-10.6	0.3	-15.0	-10.8
COc1ccc(CC(=O)O/N=C(\N)Cc2cccc3ccccc23)cc1OC	8.6	-3.4	-3.8	1.8	11.0	-3.6
COc1cccc(NC(=O)CN2CCN(c3ccc(F)cc3)CC2)c1	1.0	-3.3	-0.6	-0.9	3.7	-7.4
COc1ccc(C2C(C#N)=C(N)Oc3cc(O)ccc32)cc1OC (stereo not drawn)	1.4	17.0	-5.2	-2.3	-12.4	8.7
O=C1N=c2ccccc2=C1c1sc(Nc2ccc(O)cc2)nc1O	13.2*	·	·	0.6	·	·
COc1ccccc1NC(=O)Nc1nc(CC(=O)NCc2ccccn2)cs1	4.3	17.2	15.9	0.6	·	1.6
Cc1ccccc1C(=O)OCC(=O)N(C)c1c(N)n(Cc2ccccc2)c(=O)[nH]c1=O	2.2	20.8	-1.1	0.5	-2.6	-0.3
Cc1ccccc1OCC(=O)OCC(=O)Nc1ncc(Cl)c(C)c1Cl	-1.7	-32.7	·	0.3	·	·
CC1CC(C#N)N(N(C)C)C1=C(C#N)C#N (stereo not drawn)	16.9*	5.5	-3.1	2.1	-11.4	-6.5
Cc1ccccc1/C=N/n1c(-c2ccccn2)n[nH]c1=S	11.0*	2.8	-1.7	-0.8	-12.2	-2.9
CCOc1cc(C(=O)O)cc(Cl)c1OC	21.4*	10.3	·	-1.6	·	2.3
CCOC(=O)c1c(NC(C)=O)sc2c1CCC(C=O)=C2Sc1ccccc1	-4.5	24.3	20.1	2.0	88.8*	-2.3
COc1ccc([N+](=O)[O-])cc1N(CC(O)CN(CC(C)C)CC(C)C)S(=O)(=O)c1ccccc1 (stereo not drawn)	-30.1	13.4	-10.0	1.7	-10.9	3.5
Oc1ccc(/C=N/Nc2ccnc3cc(Cl)ccc23)cc1O	20.8*	9.3	-4.4	16.7	33.0	-13.4
O=C(NNC(=S)NC(=O)c1ccccc1)c1ccc([N+](=O)[O-])cc1	1.1	-5.7	67.3*	1.9	18.6	4.4
Cc1ccccc1Cn1c(O)c(N=NC(=S)Nc2ccccc2F)c2ccccc21	-2.1	40.3	?	1.7	2.0	37.2
NS(=O)(=O)c1ccc(NC(=O)c2cc(Cl)ccc2Cl)cc1	-1.4	4.6	3.2	4.7	11.0	2.1
Oc1ccc(-c2[nH]ncc2-c2ccc(Cl)cc2)c(O)c1	12.3*	25.0	-4.1	7.4	33.2	5.5
SMILES	GRIN3A LBD mod	Mdm2-MdmX inh	SKKanGAS inh	MPTP block	CSC inhib	Beta cell apopt
COc1ccc(NC(=S)Nn2cnnc2)c(OC)c1	-1.6	13.6	·	0.8	2.9	5.6
CC1=C(C(=O)N(C(C)C)C(C)C)CC(CC(=O)NCc2cccs2)C(=O)N1Cc1ccc(C(C)(C)C)cc1 (stereo not drawn)	·	·	·	-1.6	·	·
CCOc1ccc(NC(=O)c2nsc(Cl)c2Cl)cc1	5.2	-162.1	-4.4	0.7	-6.7	4.7
COc1ccc(-c2csc(NC(=O)CSc3ccc(Br)cc3)n2)c(OC)c1	12.1*	0.0	0.2	6.8	7.0	-6.9
O=C(O)Cc1ccc(NC(=S)Nc2cccc(Cl)c2Cl)cc1	-3.2	-8.8	0.5	-1.5	-7.0	2.5
CCOCC(=O)Nc1ccc(S(=O)(=O)NCCc2ccccc2)cc1	11.4*	20.8	-6.7	-1.0	5.2	3.8
COc1ccc(C2Nc3cc(OC)ccc3-n3cccc32)cc1 (stereo not drawn)	-7.4	-16.7	-6.4	2.2	10.7	10.5
CC(C)(C)c1ccc(C(=O)Nc2ccc(N3CCOCC3)cc2)cc1	2.8	29.0	10.3	0.0	79.4*	7.2
COc1ccc(CNc2ncnc3c2[nH]c2cc(OC)c(OC)cc23)cc1	-4.7	20.7	-3.6	14.3	5.6	-2.1
O=C(/C=C/c1cccc([N+](=O)[O-])c1)OC1CCCCC1=O (stereo not drawn)	12.0*	12.6	-2.1	-1.7	11.0	-5.6
N#CC1=C(N)Oc2cc3ccccc3cc2C1c1cccnc1 (stereo not drawn)	-1.1	25.5	2.5	0.4	59.4	-2.5
O=C(Nc1cccc(O)c1)c1cccc(C(=O)Nc2cccc(O)c2)c1	33.6*	24.2	-3.8	1.9	-11.5	13.2
O=[N+]([O-])c1cccc2ccc(/C=C/c3ccc(F)cc3)nc12	24.4*	-31.0	8.7	1.7	·	-5.3
C=C1C(=O)O[C@H]2C[C@H]1[C@@H](OC(C)=O)C/C(C)=C/CC/C(C)=C\CC[C@]2(C)O	-0.7	·	·	-0.9	·	·
COC(=O)C(C(=O)N1CCN(C)CC1)C1CCCCCC1 (stereo not drawn)	12.5*	4.6	·	2.2	-10.2	-7.2
Cc1noc(C)c1COc1cccc(C(=O)Nc2ccc(OCc3ccccc3)cc2)c1	4.6	14.9	26.2	-0.9	98.0*	3.0
CC(C)(C)c1ccc(OCC(=O)NNC(=S)NC(=O)c2ccco2)c(Br)c1	-2.2	41.8	118.5*	4.2	-10.1	13.2
CN(CC(=O)Nc1c(Cl)cccc1Cl)C(=O)c1ccc2ccccc2n1	1.9	-4.8	·	-0.5	·	·
O=C(c1ccccc1)C(c1ccccc1)c1ccccc1	5.3	-7.9	14.2	8.4	10.1	3.1
CCc1ccc(-c2cc(C)no2)cc1S(=O)(=O)NCCN1CCC(C)CC1	14.8*	20.9	-2.0	0.2	8.6	2.4
O=C(Nc1ccccc1)c1ccc2c(c1)OCCO2	-0.6	-95.9	5.9	-0.8	2.5	-1.4
CC1(C(=O)Nc2cccc(C(F)(F)F)c2)Cc2c(-c3ccc4c(c3)OCO4)ccnc2O1 (stereo not drawn)	·	·	·	0.4	·	·
